Each structure is given as a SMILES string. Inconclusive results are not listed. Entries that show only a call come without a potency. The source made the active and inactive calls. Calls come from the whole dose curve; as a rule, active = well fitted curve in the direction sought with a large enough effect; inconclusive = small, poorly fitted or top-dose-only effect, or effect the other way, or another doubt; inactive = no such curve, though single readings can be large or run the other way.

The experiment deals with Thyrotropin receptor (Homo sapiens) (UniProt P16473). Put plainly: qHTS Assay for Antagonists of the Thyroid Stimulating Hormone Receptor: SAR for Probe. The note with it: HEK293-TSHR, TSH-stimulated cAMP HTRF, 2 h; series mostly up to 57.5 µM. The text has this: TSH is an alpha/beta heterodimeric glycoprotein hormone secreted from the anterior pituitary gland which belongs to the glycoprotein hormone family. The actions of TSH are mediated by a seven-transmembrane receptor, which upon TSH binding couples preferentially to the G-alpha (s) protein (Gs), resulting in activation of adenylate cyclase and increase in cyclic adenosine 3', 5' monophosphate (cAMP). The TSH receptor (THSR) is mainly expressed in thyroid follicular cells and regulates their growth and function. This cell based assay was conducted on a TSHR transfected HEK 293 cell line, measuring cAMP stimulation using antibody-based Homogeneous Time Resolved Fluorescence (HTRF). Our goal is to identify small molecules that will inhibit (antagonize) the thyroid-stimulating hormone receptor (TSHR), a member of the 7 transmembrane-spanning receptor (7TMR) family of cell surface receptors. TSHR-mediated hyperthyroidism is important in thyroid pathology. The development of small molecule antagonists of TSHR may lead to therapeutic approaches for TSHR-mediated hyperthyroidism caused by constitutively activating mutations or stimulating auto-antibodies associated with Graves' disease. Graves' disease is the leading cause of hyperthyroidism and is caused by autoantibodies that stimulate TSHR (TsAbs) causing thyroid growth and unregulated overproduction of thyroid hormones and existing treatments have liabilities (agranulocytosis). In addition, TSHRs are known to be expressed in multiple extrathyroidal tissues including bone, brain, kidney, testis, fat and cells of the immune system but the role of the TSHR in these tissues is not clear. Therefore, TSHR antagonists/inverse agonists could be used as probes of extrathyroidal TSHR function. Finally, TSHR inverse agonists, which are a subclass of antagonists that inhibit agonist-independent (or basal or constitutive) TSHR signaling, could be used to inhibit TSH-independent signaling in patients with recurrent or metastatic thyroid cancer who are receiving thyroid hormone to suppress TSH. The present assay presents confirmation data for analogues of series of interest in the primary screening assay.
Chain of Thyrotropin receptor (Homo sapiens) (P16473 whole entry, looked up): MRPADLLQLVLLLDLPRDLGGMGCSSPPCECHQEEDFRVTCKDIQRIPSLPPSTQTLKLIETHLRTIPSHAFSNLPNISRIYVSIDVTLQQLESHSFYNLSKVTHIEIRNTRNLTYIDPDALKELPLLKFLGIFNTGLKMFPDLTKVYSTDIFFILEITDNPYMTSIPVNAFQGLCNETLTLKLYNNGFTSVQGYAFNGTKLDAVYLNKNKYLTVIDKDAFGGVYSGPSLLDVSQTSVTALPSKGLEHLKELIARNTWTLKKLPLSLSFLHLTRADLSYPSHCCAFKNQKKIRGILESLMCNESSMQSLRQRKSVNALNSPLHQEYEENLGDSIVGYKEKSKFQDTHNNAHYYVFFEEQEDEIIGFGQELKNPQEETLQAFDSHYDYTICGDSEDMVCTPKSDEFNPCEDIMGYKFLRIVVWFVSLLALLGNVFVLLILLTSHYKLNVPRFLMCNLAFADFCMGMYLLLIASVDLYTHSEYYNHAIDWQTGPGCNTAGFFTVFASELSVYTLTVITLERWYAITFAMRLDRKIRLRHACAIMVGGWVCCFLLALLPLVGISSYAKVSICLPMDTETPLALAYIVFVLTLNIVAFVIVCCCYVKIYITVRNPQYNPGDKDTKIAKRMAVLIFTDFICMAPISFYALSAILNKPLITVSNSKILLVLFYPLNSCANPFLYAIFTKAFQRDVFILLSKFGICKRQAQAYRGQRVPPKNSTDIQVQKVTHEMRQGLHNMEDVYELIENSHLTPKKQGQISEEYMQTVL
An anti cAMP antibody contains a fluorescent cryptate tag (excitation 337 nm; emission 620 nm) and the acceptor is cAMP-d2 (excitation 620 nm; emission 665 nm). When antibody and cAMP-d2 interact and are excited by a 337 nm light, a FRET occurs resulting in emission at 665 nm. The assay is competition between cAMP-d2 and cAMP (from the cell lysate). The homogeneous protocol allows for one step dispense after stimulation that is automation friendly. Step, Parameter, Value, Description 1, Cells, 3 uL, 2000 TSHR freshly harvested cells/well 1536 TC treated White solid bottom plate (Cells resuspended in 10 mM HEPES buffered HBSS and 70 uM RO 20-1724) 2, Compound, 23 nL, Libraries and controls 3, Compound, 1 uL, EC80 TSH (4 nM final) 4, Time, 2 hours, 37C 5, Reagent, 2 uL, cAMP antibody diluted 1:20 in lysis buffer 6, Time, 30 minutes, Room temperature 7, Detector, HTRF settings, Viewlux
For the molecule `COc1ccc(C2NC(=O)c3ccccc3N2)cc1COc1c(C)cc(NC(C)=O)cc1C` (stereo not given), the Potency entry is “inactive”.
For the molecule `COc1ccc(C2Nc3ccccc3C(=O)N2CCO)cc1COc1ccc(NC(C)=O)cc1` (stereo not given), the Potency entry is “inactive”.
As to `COc1ccc(C2Nc3ccccc3C(=O)N2Cc2ccco2)cc1COc1ccc([N+](=O)[O-])cc1` (stereo not given), the Potency result was “inactive”.
On to `COc1ccc(C2Nc3ccccc3C(=O)N2Cc2ccco2)cc1COc1c(C)cc(NC(C)=O)cc1C` (stereo not given), for which the Potency was 36.6 µM (active).
For `COc1ccc(C2Nc3ccccc3C(=O)N2CCCN(C)C)cc1COc1ccc(NC(C)=O)cc1` (stereo not given), the Potency entry is “inactive”.
For the molecule `O=C1c2ccccc2NC(c2ccccc2O)N1Cc1ccccc1` (stereo not given), the Potency entry is “inactive”.
For `COc1cccc(CN2C(=O)c3ccccc3NC2c2ccc(OC)c(COc3c(C)cc(NC(C)=O)cc3C)c2)c1` (stereo not given) the value was “inactive”; for `COc1ccc(C2Nc3ccccc3C(=O)N2Cc2ccccc2)cc1COc1c(C)cc(NC(C)=O)cc1C` (stereo not given), “inactive”; for `COc1ccc(-c2nc3ccccc3c(=O)n2Cc2ccco2)cc1COc1c(C)cccc1C`, “inactive”.
For `COc1ccc(C2Nc3ccccc3C(=O)N2CCCN(C)C)cc1COc1c(C)cc(NC(C)=O)cc1C` (stereo not given), the Potency result was “inactive”.
On to `COc1ccc(OCc2cc(C3Nc4ccccc4C(=O)N3Cc3ccccc3)ccc2OC)cc1` (stereo not given), for which the Potency entry is “inactive”.
Regarding `COc1ccc(CN(Cc2ccccc2)C(=O)CN2CCN(C)CC2)cc1COc1ccc(NC(C)=O)cc1`, the Potency entry was “inactive”.
As to `COc1ccc(C2Nc3ccccc3C(=O)N2Cc2ccccc2)cc1COc1ccccc1OC` (stereo not given), the Potency entry was “inactive”.
Consider `COc1ccc(C2Nc3ccccc3C(=O)N2Cc2cccs2)cc1COc1c(C)cccc1C` (stereo not given), for which the Potency result was “inactive”.
With `COc1ccc(C2Nc3ccccc3C(=O)N2Cc2ccc3c(c2)OCO3)cc1COc1c(C)cc(NC(C)=O)cc1C` (stereo not given), the Potency result is “inactive”.
`Cc1cccc(C)c1OCc1cccc(C2Nc3ccccc3C(=O)N2Cc2ccco2)c1` (stereo not given): the Potency was 32.6 µM (active).
For `COCCN1C(=O)c2ccccc2NC1c1ccc(OC)c(COc2c(C)cc(NC(C)=O)cc2C)c1` (stereo not given) the value was 46.1 µM (active); for `Nc1ccccc1C(=O)NCc1ccco1`, “inactive”.
With `COc1ccc(C(=O)O)cc1COc1ccc(NC(C)=O)cc1`, the Potency result is “inactive”.
On to `COc1ccc(C=O)cc1COc1ccc(NC(C)=O)cc1`, for which the Potency result is “inactive”.
Take `COc1ccc(C2Nc3ccccc3C(=O)N2Cc2ccncc2)cc1COc1c(C)cc(NC(C)=O)cc1C` (stereo not given): the Potency result is “inactive”.
On to `COc1ccc(CN(Cc2ccccc2)C(=O)c2ccc(NC(C)=O)cc2)cc1COc1ccc(NC(C)=O)cc1`, for which the Potency entry was “inactive”.
Turning to `COc1ccc(C2Nc3ccccc3C(=O)N2Cc2ccco2)cc1COc1c(C(C)C)cccc1C(C)C` (stereo not given), the Potency result is “inactive”.
For `COc1ccc(C2Nc3ccccc3C(=O)N2Cc2ccccc2)cc1COc1ccc(NC(=O)c2ccccc2)cc1` (stereo not given) the value was “inactive”.
On to `COc1ccc(C2Nc3ccccc3C(=O)N2Cc2cccnc2)cc1COc1c(C)cccc1C` (stereo not given), for which the Potency is 36.6 µM (active).
As to `COc1ccc(C2Nc3ccccc3C(=O)N2Cc2ccco2)cc1` (stereo not given), the Potency result is “inactive”.
For the molecule `COc1ccc(CN2C(=O)c3ccccc3NC2c2ccc(OC)c(COc3c(C)cc(NC(C)=O)cc3C)c2)cc1` (stereo not given), the Potency result was “inactive”.
As to `COc1cc(C2Nc3ccccc3C(=O)N2Cc2ccccc2)ccc1OCc1ccc(NC(C)=O)cc1` (stereo not given), the Potency result is “inactive”.
Take `COc1ccc(O)c(C2Nc3ccccc3C(=O)N2Cc2ccccc2)c1` (stereo not given): the Potency entry is “inactive”.
In the case of `COc1ccc(C2Nc3ccccc3C(=O)N2Cc2ccccc2)cc1COc1cccc(C)c1` (stereo not given), the Potency entry was “inactive”.
For `COc1ccc(C2Nc3ccccc3C(=O)N2Cc2cccs2)cc1COc1c(C)cc(NC(C)=O)cc1C` (stereo not given) the value was “inactive”; for `COc1ccc(CN(Cc2ccccc2)S(=O)(=O)c2ccccc2)cc1COc1ccc(NC(C)=O)cc1`, “inactive”; for `COc1ccc(C2Nc3ccccc3C(=O)N2Cc2ccccc2)cc1COc1c(C)cccc1C` (stereo not given), “inactive”.
On to `COc1ccc(C2Nc3ccccc3C(=O)N2Cc2ccco2)cc1COc1ccccc1` (stereo not given), for which the Potency entry is “inactive”.
Turning to `COc1ccc(C2Nc3ccccc3C(=O)N2Cc2cccc(OC)c2OC)cc1COc1c(C)cc(NC(C)=O)cc1C` (stereo not given), the Potency result was “inactive”.
For the molecule `COc1ccc(C2Nc3ccccc3C(=O)N2Cc2ccccc2)cc1COc1ccc(Cl)cc1` (stereo not given), the Potency entry is “inactive”.
Take `COc1ccc(C2Nc3ccccc3C(=O)N2Cc2ccco2)cc1COc1ccccc1C` (stereo not given): the Potency entry was “inactive”.
As to `O=c1c2ccccc2nc(-c2ccccc2O)n1Cc1ccccc1`, the Potency result was “inactive”.
For `COc1ccc(C2Nc3cccc(OC)c3C(=O)N2Cc2ccco2)cc1COc1c(C)cc(NC(C)=O)cc1C` (stereo not given) the value was “inactive”; for `COc1cccc(CCN2C(=O)c3ccccc3NC2c2ccc(OC)c(COc3c(C)cc(NC(C)=O)cc3C)c2)c1` (stereo not given), “inactive”.
